From PMC4242493, “Sequence specificity incompletely defines the genome-wide occupancy of Myc”
The full ranking holds about 33,000 sequences; the median of “normalized occupancy” is about 0.075, and the highest 2% start at about 0.095. The sample holds the highest values, similar sequences and a random draw of the others, so the mix is not that of the screen.

biological target: MaxL homodimer (Homo sapiens, UniProt P61244 1-160); experiment: universal protein-binding microarray (PBM); PBS-based mixture, 10 nM His-tagged protein dimer, 2% milk, 200 ng/uL BSA, 50 ng/uL salmon testes DNA, 0.02% TX-100; detection with Alexa 488 anti-His antibody;; high values mean tight binding; conditions: protein: recombinant; tags: C-terminal His-tag (pET21a); chain copies: 2; dsDNA, one strand shown
Outline: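 Each 8-mer received a fluorescence intensity from GenePix 4400A scans of Agilent 4 x 44 K 'all 10-mer' universal arrays. Those arrays had been incubated with His-tagged protein dimer at 10 nM, and the bound protein was marked with a fluorophore-conjugated anti-His antibody at 10 ng/μL. Binding occupancy is the intensity scaled to that of the highest-ranked sequence word.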

MaxL homodimer, sequence (P61244 whole entry): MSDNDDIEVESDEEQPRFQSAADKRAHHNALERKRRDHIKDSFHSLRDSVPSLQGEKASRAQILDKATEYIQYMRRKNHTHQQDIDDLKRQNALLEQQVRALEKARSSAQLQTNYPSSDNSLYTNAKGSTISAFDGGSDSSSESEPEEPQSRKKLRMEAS

Sequence	binding signal
CTCCATGA	0.0798 normalized occupancy
ACGCGTCG	0.0769 normalized occupancy
CTCCACCA	0.075 normalized occupancy
ACCCATGA	0.0882 normalized occupancy
GGGCATGA	0.087 normalized occupancy
CTGCACAA	0.0745 normalized occupancy
CGCGCGTC	0.075 normalized occupancy
AAGCGCGT	0.0758 normalized occupancy
GAGTGTAC	0.0756 normalized occupancy
AACCACAC	0.0854 normalized occupancy
GACCACCA	0.0803 normalized occupancy
AATGCTAG	0.079 normalized occupancy
GCATATCC	0.0834 normalized occupancy
AAACTATT	0.0745 normalized occupancy
CCACGTGC	0.814 normalized occupancy
CGCATTTC	0.0783 normalized occupancy
ATTTATGC	0.0838 normalized occupancy
ACATGGGG	0.101 normalized occupancy
AGCACGAA	0.0827 normalized occupancy
CGCATGCC	0.116 normalized occupancy
GGTCTTAA	0.075 normalized occupancy
CACCATGG	0.0885 normalized occupancy
AGCCACGG	0.0742 normalized occupancy
AAGGAAAG	0.0804 normalized occupancy
GAGGCAGA	0.0719 normalized occupancy

Sequence	binding signal
AACGTAGC	0.0749 normalized occupancy
ATGGCAGG	0.0815 normalized occupancy
ATCACGCG	0.132 normalized occupancy
TAGTTAAA	0.0739 normalized occupancy
TCAGACGA	0.0739 normalized occupancy
GAATGGTA	0.08 normalized occupancy
GTATGGGA	0.0804 normalized occupancy
CTACGCAC	0.0773 normalized occupancy
AAACGTCG	0.0737 normalized occupancy
CACGAGTG	0.0961 normalized occupancy
ATTCAGTA	0.0734 normalized occupancy
ACCTCGTC	0.0738 normalized occupancy
ACGGCATC	0.0761 normalized occupancy
TACGTAGA	0.0768 normalized occupancy
CGCCATCC	0.077 normalized occupancy
ACCCACAT	0.0932 normalized occupancy
CAGAACTA	0.0728 normalized occupancy
GTTCTCTA	0.0731 normalized occupancy
ACATGACC	0.0952 normalized occupancy
CACGAATG	0.0777 normalized occupancy
GGTTGACA	0.0758 normalized occupancy
AATGCACA	0.0785 normalized occupancy
AATGCGAG	0.0746 normalized occupancy
AGCACATC	0.0841 normalized occupancy
CCGTGTGA	0.0836 normalized occupancy

Sequence	binding signal
AACGTTTC	0.0739 normalized occupancy
CGGCATCA	0.0791 normalized occupancy
AATGCATG	0.1 normalized occupancy
ATTGAGAG	0.0765 normalized occupancy
TCACGTGA	0.19 normalized occupancy
CAAGTCGC	0.0719 normalized occupancy
AATGCGTC	0.0736 normalized occupancy
CATGCCCC	0.0965 normalized occupancy
ACACGCTA	0.0915 normalized occupancy
AGCATGGC	0.102 normalized occupancy
AGAACGCG	0.0788 normalized occupancy
CAGGTGGG	0.101 normalized occupancy
ACATGTAG	0.101 normalized occupancy
TCAACTAA	0.0725 normalized occupancy
AATGTGTA	0.0864 normalized occupancy
AAGCGTCA	0.0737 normalized occupancy
CCAATTGG	0.0757 normalized occupancy
CACACACA	0.087 normalized occupancy
ATCACGTA	0.0829 normalized occupancy
AAAGCATC	0.0796 normalized occupancy
CCGTGTAG	0.0808 normalized occupancy
ACTGACGA	0.0719 normalized occupancy
AAATGCAG	0.0778 normalized occupancy
GCGTGGAA	0.106 normalized occupancy
ACATGCGA	0.0989 normalized occupancy

Sequence	binding signal
AATCATGA	0.0851 normalized occupancy
ACCATGCT	0.123 normalized occupancy
AATTACGG	0.0744 normalized occupancy
ATGTGATA	0.0999 normalized occupancy
ACAGGTGC	0.0832 normalized occupancy
GCACCAGC	0.0755 normalized occupancy
AACGAGAC	0.075 normalized occupancy
AGTAAAAA	0.0773 normalized occupancy
ACACCTGG	0.0881 normalized occupancy
TCACGTCA	0.0819 normalized occupancy
AAACGCGT	0.08 normalized occupancy
TACTTCTA	0.0754 normalized occupancy
CATTCAGC	0.0725 normalized occupancy
GACATGGC	0.0801 normalized occupancy
GCTCCCAC	0.075 normalized occupancy
AGACACAT	0.0849 normalized occupancy
CTGTGATC	0.0728 normalized occupancy
AACATATA	0.0841 normalized occupancy
ATAATACC	0.08 normalized occupancy
ACGTGCAC	0.113 normalized occupancy
CCGTGAAG	0.0739 normalized occupancy
CAGCGGTA	0.0751 normalized occupancy
ACGTGAGA	0.0981 normalized occupancy
CCTACAGG	0.0722 normalized occupancy
CATCTCTA	0.0817 normalized occupancy

Sequence	binding signal
ACACGTAC	0.0858 normalized occupancy
CATGGTAG	0.0879 normalized occupancy
AATGTGAT	0.101 normalized occupancy
AAACCACA	0.0814 normalized occupancy
CTGCATGA	0.083 normalized occupancy
CAGCATCG	0.0732 normalized occupancy
ACACGCGT	0.13 normalized occupancy
AATGTGGG	0.0907 normalized occupancy
CCCATGGG	0.0962 normalized occupancy
GCCACCCC	0.0827 normalized occupancy
CCGATGAC	0.0747 normalized occupancy
ACTGCTTC	0.0747 normalized occupancy
CGCACGCG	0.121 normalized occupancy
ATTGAAGC	0.0724 normalized occupancy
GTGTGTTA	0.0835 normalized occupancy
GGTCTTGA	0.0779 normalized occupancy
TCTTCGCA	0.0796 normalized occupancy
CATGCTGC	0.122 normalized occupancy
AATCTTCA	0.072 normalized occupancy
GGCCCACA	0.0789 normalized occupancy
AATCGTGG	0.0832 normalized occupancy
ATGCCAAC	0.0785 normalized occupancy
GCTACGAC	0.078 normalized occupancy
ATGTGTTG	0.0905 normalized occupancy
AACCACGG	0.0843 normalized occupancy

Sequence	binding signal
AAATGTAT	0.0812 normalized occupancy
CCGTGTTA	0.0848 normalized occupancy
AAGCGCGG	0.0752 normalized occupancy
AGTGCATG	0.0988 normalized occupancy
AACATGTA	0.0923 normalized occupancy
GCGTGCAA	0.0963 normalized occupancy
CGAGCGCA	0.0729 normalized occupancy
TAATTGCA	0.0767 normalized occupancy
ATGCACGG	0.0875 normalized occupancy
TGCCCAAA	0.0731 normalized occupancy
AGGCACAC	0.0801 normalized occupancy
ACCGCGTG	0.182 normalized occupancy
GATGCACA	0.0921 normalized occupancy
AAATTGCA	0.0733 normalized occupancy
CGCATGCG	0.133 normalized occupancy
CCCTAATA	0.0744 normalized occupancy
AATGTGAA	0.0782 normalized occupancy
ATACGAGG	0.084 normalized occupancy
AGAATGTC	0.0744 normalized occupancy
AATAGTGC	0.0733 normalized occupancy
AGGTGCAC	0.0767 normalized occupancy
CACAGGTG	0.0857 normalized occupancy
CCACCTCG	0.0794 normalized occupancy
CGTGGTAG	0.089 normalized occupancy
GCCTCTCC	0.076 normalized occupancy

Sequence	binding signal
ACGCACGT	0.0986 normalized occupancy
ATGCCACA	0.0905 normalized occupancy
CCGCACGC	0.0999 normalized occupancy
GGGGAACA	0.081 normalized occupancy
AGCACGCT	0.104 normalized occupancy
AATGTACG	0.0761 normalized occupancy
AGTAGTAG	0.0786 normalized occupancy
AGCGCGTC	0.0772 normalized occupancy
ATGTGACG	0.0922 normalized occupancy
ACGTGGAG	0.0976 normalized occupancy
CGTTACAC	0.0819 normalized occupancy
AGTTGCAT	0.0779 normalized occupancy
AAAGCATG	0.104 normalized occupancy
ACCAAGGC	0.0726 normalized occupancy
CGTGTGCC	0.0918 normalized occupancy
CGCTAATC	0.0771 normalized occupancy
CATGTGGA	0.157 normalized occupancy
CCTAGATA	0.0756 normalized occupancy
ATTATTCG	0.0765 normalized occupancy
CCAGGTAA	0.0729 normalized occupancy
AGATGCAG	0.0757 normalized occupancy
AGCATACT	0.0804 normalized occupancy
